Measured values published in the supplement of paper PMC10338343.
± gives the standard deviation.

System: MILI (PIWIL2) piRISC loaded with L1MC piRNA (26 nt)
Assay: pre-steady-state target cleavage rate (min^-1); guide: L1MC piRNA 5'p-UAACUAAAUACUAUGCAAGCUGUAGG; MIWI and MILI are mouse PIWI proteins and EfPiwi is from a freshwater sponge; tags in brackets are library labels; higher = faster piRNA-guided slicing of the target
Method in brief: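 Cleave-'n-Seq reactions paired 0.1 nM transcribed, DNA-blocked target RNA library with 1 nM active affinity-purified piRISC holding one synthetic guide, plus or minus 500 nM GTSF1 partner protein, in HEPES–potassium acetate buffer at 33 °C for 0–8 or 0–960 min. After sequencing of uncleaved targets and normalisation to depth and weakly complementary targets, the pre-steady-state cleavage rate was taken from a burst-and-steady-state fit. Three trials were pooled, and k3 was capped at 0.0001 min^-1.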

[1] = auxiliary factor: 500 nM mouse GTSF1
[2] = auxiliary factor: none (no GTSF1)

Sequence	pre-steady-state target cleavage rate [1]	pre-steady-state target cleavage rate [2]
UCCUGCUCAGCUUGCAUAGUAUUUAGUUA	0.278 ± 0.014	0.00716 ± 0.0018
UCCUGGAUGUCGAUGCAUAGUCUUUAGUUA	0.0205 ± 0.0056	0.00627 ± 0.002
UCCUGGAUGUCCUUGCAUAGUAUUUACGUUA	0.11 ± 0.023	0.00693 ± 0.003
UCCUGGAUGUCGAACGAGAGUAUUUAGUUA	< 0.0001	< 0.0001
UCCUGGAUGUCCAUGCAUAGUAUAUAGUUA	0.0181 ± 0.0064	0.00373 ± 0.0026
UCCUGGAUGUGGAAGCAUAGUAUUUAGUUA	0.026 ± 0.0048	0.00344 ± 0.0029
UCCUGGAUGUGCAUGCAUAGUAUUAAGUUA	0.122 ± 0.017	0.00463 ± 0.0027
UCCUGGAUGUCGAAGCAUAGUAUGUUAGUUA	0.0233 ± 0.0059	0.00487 ± 0.0021
UCCUGGAUGAGCUUGCUUAGUUUUUAGUUA	0.0134 ± 0.0052	0.00418 ± 0.0026
UCCUGGAUGUCGAUGCGUAGUAUUUAGUUA	0.0121 ± 0.0036	0.00501 ± 0.0024
UCCUGGAUGUGGUUGCAUUGUAUUUAGUUA	0.0353 ± 0.0089	0.00721 ± 0.0036
UCCUGGAUCAGCUUGCUUUGUAUUUAGUUA	0.11 ± 0.015	0.0038 ± 0.0028
UCCUGGAUGACCUUGCAUACUAUUUAGUUA	0.062 ± 0.019	0.00358 ± 0.0034
UCCUGGAUGAGCUUGCAAAGUAUUUUGUUA	0.0703 ± 0.019	0.00392 ± 0.0026
UCCUCCUACAGCUUGCUUAGUAUUUACUUA	0.179 ± 0.02	0.00341 ± 0.0022
UCCUGGUACAGCUACCAUAGUAUUUAGUAA	0.28 ± 0.04	0.00528 ± 0.0023
UCCUGGUACAGCUUGCAUACUAAUUAGUUA	0.0462 ± 0.019	0.00356 ± 0.0031
UCCUGGAUGUGCUUGCAUUGUUUUUAGUUA	0.00733 ± 0.005	0.00335 ± 0.0032
UCCUGGAUGAGGUUGCAUAGUUUUUAGUUA	0.00694 ± 0.0049	0.00583 ± 0.0024
UCCUGGAUGUCGAUGCAUAGUACUUUAGUUA	0.0153 ± 0.0039	0.00479 ± 0.0029
UCCUGGAACAGCUUGCAUUGUUUUUAGUUA	0.0144 ± 0.0059	0.00334 ± 0.0023
UCCUGGAUCAGCUUGCAUAGAUUUUAGUUA	0.0267 ± 0.007	0.00395 ± 0.0023
UCCUGGAUGUCAUUGCAUAGUAUUUAGUUA	0.0928 ± 0.015	0.0087 ± 0.0027
UCCUGCUACAGCUUGCAUUGAAUUUAGUUA	0.0223 ± 0.0052	0.00353 ± 0.0025
UCCUGGUACAGCAACCAUAGUAUUUAGUAA	0.313 ± 0.064	0.00382 ± 0.0021
UCCUGGAUGAGGUUGCUUAGUAUUUAGUUA	0.12 ± 0.01	0.0107 ± 0.0022
UCCUGGAUGAGCAUGCAUAGUUUUUAGUUA	0.0197 ± 0.0099	0.00788 ± 0.0023
UCCUGGAACAGCAUGCUUAGUAUUUAGUUA	0.217 ± 0.019	0.005 ± 0.0026
UCCUGGAUGUCGAAGCAUAGUAAUUUAGUUA	0.0148 ± 0.0051	0.0059 ± 0.0018
UCCUGCACAGCUUGCAUAGUAUUUAGUUA	0.317 ± 0.018	0.00995 ± 0.0028
